Screening results from PubChem.
HTR5A ag – HTR5A agonists in luminescence cell assay, primary screen, counter-screen for OPRM1-OPRD1 heterodimer agonist project, full-deck HTS; 340,000 compounds, 0.61% hits; activation, % at 9.3 µM; cell-based; 5-hydroxytryptamine receptor 5A (Homo sapiens), P47898; in the data active = activation mostly above about 9.5%, no sharp cut-off; inactive = mostly below about 7.6%;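 also: 0% = cells with vehicle only and 100% = reference agonist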
MOR-DOR inv ag – inverse agonists of MOR-DOR heterodimerization, primary screen, cell-based, luminescence; cell-based MOR-DOR heterodimer luminescence, inverse agonism; inhibition, % at 9.3 µM; 340,000 compounds, 0.21% hits; in the data active = inhibition above about 22%, passing the limit was not always enough;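 also: 0% = cells with DMSO and 100% = wells without cells with DMSO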
Target sequence (P35372 whole entry, looked up): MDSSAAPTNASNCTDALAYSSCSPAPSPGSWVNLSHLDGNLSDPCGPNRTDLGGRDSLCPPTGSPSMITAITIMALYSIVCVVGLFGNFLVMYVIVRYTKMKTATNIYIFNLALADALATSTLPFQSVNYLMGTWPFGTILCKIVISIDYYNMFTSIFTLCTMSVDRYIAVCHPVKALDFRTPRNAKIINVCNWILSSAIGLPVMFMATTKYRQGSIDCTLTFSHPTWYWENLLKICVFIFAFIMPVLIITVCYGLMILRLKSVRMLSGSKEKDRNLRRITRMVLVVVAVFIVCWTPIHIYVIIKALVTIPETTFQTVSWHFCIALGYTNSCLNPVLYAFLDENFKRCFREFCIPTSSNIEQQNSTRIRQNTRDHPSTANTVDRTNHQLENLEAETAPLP
Target sequence (P41143 whole entry, looked up): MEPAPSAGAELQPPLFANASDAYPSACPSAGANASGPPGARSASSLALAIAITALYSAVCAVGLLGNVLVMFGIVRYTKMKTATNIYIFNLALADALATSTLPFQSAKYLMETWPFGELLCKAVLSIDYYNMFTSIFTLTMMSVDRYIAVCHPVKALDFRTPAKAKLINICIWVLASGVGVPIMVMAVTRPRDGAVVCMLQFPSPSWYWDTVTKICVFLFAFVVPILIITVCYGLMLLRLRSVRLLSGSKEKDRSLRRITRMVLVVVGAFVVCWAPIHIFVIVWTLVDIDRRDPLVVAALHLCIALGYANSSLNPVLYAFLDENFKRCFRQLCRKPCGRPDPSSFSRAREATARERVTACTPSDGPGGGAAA
PolyA inhibitor – polyadenylation inhibitors in yeast reporter cells, primary screen, luminescence, S. cerevisiae; 300,000 compounds, 0.02% hits; S. cerevisiae SKY197-pL101 polyadenylation reporter, beta-gal luminescence; efflux-impaired pdr1/pdr3 knockout yeast; score 100 = 6 SD above DMSO; AID 1875, 2009; activity score, % at 12 µM;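 active = lowest replicate activity score at least 50, where 100 means six control SD above control mean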;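 also: yeast exposed to compound for 9 h at 30 °C; higher score means more reporter readthrough which indicates perturbed polyadenylation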
NALP1 inh – NALP1 inflammasome inhibitors in reconstituted yeast, colorimetric, S. cerevisiae, triplicate retest; S. cerevisiae NALP1/ASC/caspase-1 growth, X-gal OD620, 72 h; inhibition, % at 10 µM; AID 2071, 2009; 280,000 compounds, 0.61% hits; in the data active = inhibition mostly above about 24%, no sharp cut-off; inactive = mostly below about 32%
HTR5A inv ctr – HTR5A inverse agonists in luminescence cell assay, primary screen, counter-screen for OPRM1-OPRD1 heterodimer inverse agonist project, full-deck HTS. inhibition, % at 9.3 µM. 340,000 compounds, 0.083% hits. HTR5A cell line, inverse agonism; in the data active = inhibition mostly above about 23%, no sharp cut-off; inactive = mostly below about 18%;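 also: 0% = cells with DMSO and 100% = no-cell wells with DMSO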
MOR-DOR ag – agonists of OPRM1-OPRD1 heterodimerization, primary screen, cell-based, luminescence; Mu-type opioid receptor (Homo sapiens) + Delta-type opioid receptor (Homo sapiens), …; cells; activation, % at 9.3 µM; 340,000 compounds, 0.3% hits; AID 504326, 2011; in the data active = activation above about 18%;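 also: 0% = vehicle-treated cells and 100% = reference agonist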
MOR-DOR inv conf – inverse agonists of MOR-DOR heterodimerization, confirmation, cell-based, luminescence; inhibition, % at 9.3 µM; cells expressing OPRM1/OPRD1 heterodimer; 580 compounds, 20% hits; AID 504900, 2011; shares compounds with MOR-DOR inv ag; in the data active = inhibition above about 32%;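 also: 0% = cells with DMSO and 100% = wells lacking cells with DMSO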
HTR5A inv ctr2 – HTR5A inverse agonists, counter-screen for OPRM1-OPRD1 inverse agonist project, cell-based, luminescence; shares compounds with MOR-DOR inv ag; HTR5A-expressing cells, inverse agonism; inhibition, % at 9.3 µM; 580 tested, under 10 active; call rule not given here;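 also: 0% = cells with DMSO and 100% = no-cell wells with DMSO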
Numbers without * were called inactive; i = inactive; / = no result shown. A selection: hits, their analogues and other compounds. The true share with any hit is near 1.6%.

SMILES | HTR5A ag | MOR-DOR inv ag | PolyA inhibitor | NALP1 inh | HTR5A inv ctr | MOR-DOR ag | MOR-DOR inv conf | HTR5A inv ctr2
COc1cccc(-c2csc(N3CCN(C(=S)Nc4ccccc4C)CC3)n2)c1 | 9 | -9 | / | -2 | 17 | 2 | / | /
O=C1c2ccccc2-c2c1nc1c([n+]2[O-])CCCC1 | -10 | 93* | 0 | 7 | 18 | -16 | 22 | 1
COc1ccc(N(/N=C2\Sc3ccccc3C2=O)C(C)=O)cc1 | -9 | 70* | -18 | 5 | 23 | -11 | -26 | 5
Cc1ccc(NC(=O)CSCC(=O)NC2=NCCS2)cc1 | 1 | 7 | / | / | -6 | -2 | / | /
CC(C)(C)NC(=O)CN(Cc1cccs1)C(=O)CN1C(=O)C(=O)c2ccccc21 | 6 | 33* | -1 | 10 | -16 | -6 | 24 | 14
Fc1ccc(NC(=S)Nc2nccs2)cc1 | -3 | 29* | -2 | 0 | 11 | -6 | -8 | 9
C=CCN1C(=O)/C(=C\c2cccc(OC(=O)c3ccco3)c2)SC1=S | 5 | 0 | -22 | 2 | -13 | 0 | / | /
Cc1ccc(NNC(=O)c2ccno2)cc1C | 6 | 61* | -12 | 2 | -3 | -12 | -189 | -27
COc1ccc(NC2CCCN(C(=O)CCC(=O)c3ccc(F)cc3)C2)cc1 (stereo unspecified) | -6 | 20 | -16 | -12 | 14 | -4 | / | /
S=C(Nc1ccccc1)Nc1nccs1 | 2 | 33* | -11 | 12 | -8 | -7 | 5 | 2
O=C(CCNC(=O)c1ccc(Br)cc1)NNC(=O)c1ccccc1 | 3 | 12 | / | / | -10 | -2 | / | /
CC(=O)NC1C(=O)Nc2c1cccc2C(F)(F)F (stereo unspecified) | 3 | 30* | -5 | 23 | -5 | -7 | 14 | -18
NC(=O)c1ccccc1NCC(=O)c1ccc(Cl)cc1 | -1 | 46* | -1 | 16 | 4 | -8 | i | -7
CCOc1ccc(N=C2C(=O)N(CN3CCOCC3)c3ccccc32)cc1 | -5 | 67* | 6 | 17 | 16 | -16 | 49* | -9
C=CCNC(=S)NCCCCC1NC(=S)N(CC=C)C1=O (stereo unspecified) | 0 | 25* | -13 | 12 | 22 | -3 | 7 | -4
CCC1CCCCN1C(=O)C1CC(c2cc(Cl)c(OC)cc2OC)=NO1 (stereo unspecified) | 14 | 14 | -3 | 1 | 7 | -3 | / | /
O=c1c2ccccc2nc2n1CCc1c-2[nH]c2ccccc12 | 14 | -40 | / | / | -29 | 7 | / | /
COc1ccc(-c2csc3nc(-c4ccccc4OC)oc(=O)c23)cc1 | -4 | -11 | / | 10 | 11 | 2 | / | /
COc1ccc(N(CC(=O)NCCSc2ccccn2)S(=O)(=O)c2ccccc2)cc1Cl | 4 | 12 | -2 | 15 | -3 | -2 | / | /
CC1NC(=S)N(Cc2ccccc2)C1=O (stereo unspecified) | 4 | 33* | -9 | 0 | -1 | -6 | -81 | -34
COc1ccccc1C(=O)N/C(=N/c1nc(C)cc(C)n1)Nc1ccccc1 | 2 | 7 | -9 | 9 | 11 | -1 | / | /
Cc1ccc(Cl)c2c1NC(=O)C2(O)CC(=O)c1ccc(Br)cc1 (stereo unspecified) | -3 | 30* | -2 | 12 | -14 | -5 | -1 | 8
